Source: ChEMBL document CHEMBL1157539, “Thousands of chemical starting points for antimalarial lead identification” (Nature, 2010)

test system: HepG2; experiment: GSK_TCMDC: Percent inhibition of human HepG2 cell line. Test compounds present at 10uM.; format: functional

Row | Compound | Inhibition [%]
1 | O=C(O)C(F)(F)F.O=S(=O)(NCCN1CCCC1)c1ccc(-c2ccc(CNCc3ccccc3)cc2)s1 | 34
2 | CCNc1cc(C(=O)N[C@@H](Cc2ccccc2)[C@H](O)CN[C@H](C)c2ccccc2)cc(N2CCCC2=O)c1 | 0
3 | O=C(Nc1ccc(F)c([N+](=O)[O-])c1)Nc1cc(C(F)(F)F)ccc1Cl | 5
4 | CCN(CCCN1CCCC1)c1cc(C)nc(Nc2ccc(Cl)cc2)n1.O=C(O)C(=O)O | 5
5 | CS(=O)(=O)c1ccc(CCNCc2ccc(-c3ccc(CN(C(=O)C4CC(=O)c5ccccc54)C4CCN(Cc5ccccc5)CC4)cc3)nc2)cc1.O=C(O)C(F)(F)F (stereo unspecified) | 9
6 | CCN1CCCC(CNC(=O)/C(=C/C=C/c2cc3cc(Cl)c(Cl)cc3[nH]2)OC)C1 (stereo unspecified) | 33
7 | CC(CNC(=O)c1cc2c(Cl)cc(Cl)cc2[nH]1)CNc1cc(=O)c2ccccc2[nH]1.O=C(O)C(F)(F)F (stereo unspecified) | 11
8 | COc1cc2nc(Cl)nc(Nc3ccncc3)c2cc1OC.Cl | 11
9 | O=C(Nc1cccc(C(F)(F)F)c1)NC1CCN(c2ccnc3ccccc23)CC1.O=C(O)C(F)(F)F | 23
10 | Cc1ccc(/C=C/C(=O)NCCCCCN2CCN(C(=O)Nc3ccc(Cl)c(C(F)(F)F)c3)CC2)cc1 | 10
11 | Cc1cc2c(cc1C(F)(F)F)N(C(=O)Nc1cc(C(=O)NC3CCN(Cc4ccccc4)C3)cc(C(F)(F)F)c1)CC2.Cl (stereo unspecified) | 22
12 | O=C(O)C(F)(F)F.c1cc(CNCCN2CCNCC2)cc(-c2cccc(-c3nc4ccccc4[nH]3)c2)c1 | 11
13 | CN(Cc1ccc(C#N)cc1)C1CCN(c2cc(NC(=O)c3cccc(F)c3)ccn2)CC1.O=C(O)C(F)(F)F | 9
14 | Cc1noc(C)c1-c1ccc2c(Nc3ccc(C#N)cc3)c(C(N)=O)cnc2c1 | 6
15 | COc1cc2c(c(Cl)c1OC)CCN(C(=O)C(F)(F)F)CC2c1ccccc1 (stereo unspecified) | 7
16 | Cc1cccc(-n2c(=O)c3c4c(sc3n3c(SCCC(C)C)nnc23)CCCC4)c1 | 0
17 | Cc1ccc2c(c1)c(C1CCN(C(=O)c3ccc([N+](=O)[O-])o3)CC1)cn2C | 0
18 | CCOc1ccccc1C(=O)N1CCc2cc3nccc(N4CCN5CCC[C@H]5C4)c3cc21 | 4

Row | Compound | Inhibition [%]
19 | Cc1nc(Nc2cc(Cl)ccc2O)nc(Nc2cc(Cl)ccc2O)c1[N+](=O)[O-] | 0
20 | CC(C)COc1ccc(C(O)C(CN2CCCCC2)c2ccccc2)cc1 (stereo unspecified) | 11
21 | Cc1cccc(CC2CC(=O)N(c3ccc([N+](=O)[O-])cc3)C2=O)c1 (stereo unspecified) | 11
22 | O=C(NCCCCCN1CCCN(C(=O)Nc2ccc(F)c(C(F)(F)F)c2)CC1)C1CC1c1ccc(Cl)c(Cl)c1 (stereo unspecified) | 61
23 | CC1=NN(c2ccc(C)c(C)c2)C(=O)C1=NNc1cccc(-c2cccc(NC(=O)OC(C)(C)C)c2)c1O | 39
24 | c1ccc(Oc2ccc(Nc3ccnc4cc(-c5csc(CNCCN6CCOCC6)n5)ccc34)cc2)cc1 | 0
25 | Cc1cccc2nc(-c3cccc(-c4cccc(NC(=O)NCc5ccccc5)c4)c3)[nH]c12 | 12
26 | Cc1c(-c2cccc(C(C)(C)NCCCN3CCCCC3)c2)cnc(N)c1C.Cl | 5
27 | Cc1nc(C)c(CC(=O)Nc2ccc(-c3cccc(-c4nc5cccc(C)c5[nH]4)c3)cc2)s1 | 41
28 | CC(=O)Nc1ccc(S(=O)(=O)N2CCN(c3nc(NC4CCCC4)c4ccccc4n3)CC2)cc1 | 7
29 | COc1cccc(-c2c(C#N)c(N)nc3c2c(C)nn3-c2ccccc2)c1O | 4
30 | COc1cccc(NC(=O)Nc2ccc(-c3oc(C(=O)NCC(c4ccccc4)N(C)C)cc3-c3ccncc3)cc2)c1.O=C(O)C(F)(F)F (stereo unspecified) | 6
31 | Cl.O=C(NC1CCN(CC2(c3ccc(Cl)cc3)CCCCC2)CC1)c1cc[nH]n1 | 0
32 | CC(C)N1CCN(C(=O)c2ccc(CN(C)CCCN3CCN(c4cccc(Cl)c4Cl)CC3)s2)CC1.Cl | 74
33 | COc1ccc(NC(=O)Nc2cc(C)nc3ccccc23)cc1Cl | 4
34 | CC(C)CCNCc1c(O)ccc2ccccc12 | 9
35 | O=C(Nc1ccc(F)c(F)c1)c1ccc(CN2CCCN(Cc3cccc(F)c3)CC2)cc1.O=C(O)C(F)(F)F | 51
36 | Cl.NC(=O)c1cccc(Nc2nccc(Nc3ccc(Oc4c(Cl)cccc4Cl)c(Cl)c3)n2)c1 | 2
